# According to the supplement of paper PMC8728848:
# Only a selection was taken, and the strongest signals are over-represented in it overall.
# B1: LCA (Lens culinaris), P02870 (protein)
# chain: MASLQTQMISFYLIFLSILLTTIFFFKVNSTETTSFSITKFSPDQKNLIFQGDGYTTKGKLTLTKAVKSTVGRALYSTPIHIWDRDTGNVANFVTSFTFVIDAPSSYNVADEFTFFIAPVDTKPQTGGGYLGVFNSKEYDKTSQTVAVEFDTFYNAAWDPSNKERHIGIDVNSIKSVNTKSWNLQNGERANVVIAFNAATNVLTVTLTYPNSLEEENVTSYTLNEVVPLKDVVPEWVRIGFSATTGAEFAAHEVHSWSFHSELGGTSSSKQAADA
# Tests used:
# Assay in all cases: glycan array binding signal (z-score within array); higher = stronger binding
# Conditions in all cases: glycan notation: IUPAC condensed, linker removed
# [1] = molecular target: Fuc(a1-2)Gal(b1-3)GalNAc(a1-3)[Fuc(a1-2)]Gal(b1-4)Glc
# Procedure, shortened: (§1)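 Columns mapping to the same glycan were averaged after glycan names were converted to IUPAC-condensed notation. The data come from 3228 arrays in the Consortium for Functional Glycomics database, limited to those with an available protein sequence. Binding is reported as a within-array Z-score averaged across arrays of one protein sequence and across linkers.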
# [2] = molecular target: Fuc(a1-2)Gal(b1-3)GalNAc(b1-3)Gal
# Procedure, shortened: as §1
# [3] = molecular target: Fuc(a1-2)Gal(b1-4)GlcNAc
# Procedure, shortened: as §1
# [4] = molecular target: Fuc(a1-2)Gal(b1-4)GlcNAc(b1-6)GalNAc
# Procedure, shortened: as §1
# [5] = molecular target: Fuc(a1-2)[Gal(a1-3)]Gal(b1-3)GlcNAc(b1-3)GalNAc
# Procedure, shortened: as §1
# [6] = molecular target: Fuc(a1-2)[GalNAc(a1-3)]Gal(b1-4)Glc
# Procedure, shortened: as §1
# [7] = molecular target: Fuc(a1-2)[GalNAc(b1-3)]Gal
# Procedure, shortened: as §1
# [8] = molecular target: Fuc(a1-3)[Gal(b1-4)]GlcNAc(b1-2)Man(a1-3)[Fuc(a1-3)[Gal(b1-4)]GlcNAc(b1-2)Man(a1-6)]Man(b1-4)GlcNAc(b1-4)GlcNAc
# Procedure, shortened: as §1
# [9] = molecular target: Gal(a1-3)Gal(b1-3)GlcNAc(b1-3)GalNAc
# Procedure, shortened: as §1
# [10] = molecular target: Gal(b1-3)GlcNAc(a1-6)Gal(b1-4)GlcNAc
# Procedure, shortened: as §1
# [11] = molecular target: Gal(b1-3)GlcNAc(b1-3)Gal(b1-4)Glc
# Procedure, shortened: as §1
# [12] = molecular target: Gal(b1-3)GlcNAc(b1-3)Gal(b1-4)GlcNAc(b1-6)[Gal(b1-3)GlcNAc(b1-3)]Gal(b1-4)Glc
# Procedure, shortened: as §1
# [13] = molecular target: Gal(b1-3)GlcNAc(b1-6)[Gal(b1-3)]GalNAc
# Procedure, shortened: as §1
# [14] = molecular target: Gal(b1-3)[GlcNAc(b1-6)]GalNAc
# Procedure, shortened: as §1
# [15] = molecular target: Gal(b1-4)GlcNAc(b1-2)[Gal(b1-4)GlcNAc(b1-4)]Man(a1-3)[GlcNAc(b1-4)][Gal(b1-4)GlcNAc(b1-2)[Gal(b1-4)GlcNAc(b1-6)]Man(a1-6)]Man(b1-4)GlcNAc(b1-4)GlcNAc
# Procedure, shortened: as §1
# [16] = molecular target: Gal(b1-4)GlcNAc(b1-2)[Gal(b1-4)GlcNAc(b1-6)]Man(a1-6)[Gal(b1-4)GlcNAc(b1-2)Man(a1-3)]Man(b1-4)GlcNAc(b1-4)[Fuc(a1-6)]GlcNAc
# Procedure, shortened: as §1
# [17] = molecular target: Gal(b1-4)GlcNAc(b1-3)Gal(b1-3)GlcNAc
# Procedure, shortened: as §1
# [18] = molecular target: Gal(b1-4)GlcNAc(b1-3)Gal(b1-4)Glc
# Procedure, shortened: as §1
# [19] = molecular target: Gal(b1-4)GlcNAc(b1-3)Gal(b1-4)GlcNAc(b1-2)Man(a1-3)[Gal(b1-4)GlcNAc(b1-3)Gal(b1-4)GlcNAc(b1-2)Man(a1-6)]Man(b1-4)GlcNAc(b1-4)[Fuc(a1-6)]GlcNAc
# Procedure, shortened: as §1
# [20] = molecular target: Gal(b1-4)GlcNAc(b1-3)Gal(b1-4)GlcNAc(b1-3)Gal(b1-4)GlcNAc(b1-2)Man(a1-3)[Gal(b1-4)GlcNAc(b1-3)Gal(b1-4)GlcNAc(b1-3)Gal(b1-4)GlcNAc(b1-2)Man(a1-6)]Man(b1-4)GlcNAc(b1-4)[Fuc(a1-6)]GlcNAc
# Procedure, shortened: as §1
# [21] = molecular target: Gal(b1-4)GlcNAc(b1-3)Gal(b1-4)GlcNAc(b1-3)Gal(b1-4)GlcNAc(b1-3)Gal(b1-4)GlcNAc(b1-2)Man(a1-3)[Gal(b1-4)GlcNAc(b1-3)Gal(b1-4)GlcNAc(b1-3)Gal(b1-4)GlcNAc(b1-3)Gal(b1-4)GlcNAc(b1-2)Man(a1-6)]Man(b1-4)GlcNAc(b1-4)[Fuc(a1-6)]GlcNAc
# Procedure, shortened: as §1
# [22] = molecular target: Gal(b1-4)GlcNAc(b1-3)Gal(b1-4)GlcNAc(b1-3)Gal(b1-4)GlcNAc(b1-3)Gal(b1-4)GlcNAc(b1-3)Gal(b1-4)GlcNAc(b1-2)Man(a1-3)[Gal(b1-4)GlcNAc(b1-3)Gal(b1-4)GlcNAc(b1-3)Gal(b1-4)GlcNAc(b1-3)Gal(b1-4)GlcNAc(b1-3)Gal(b1-4)GlcNAc(b1-2)Man(a1-6)]Man(b1-4)GlcNAc(b1-4)[Fuc(a1-6)]GlcNAc
# Procedure, shortened: as §1
# [23] = molecular target: Gal(b1-4)GlcNAc(b1-3)Gal(b1-4)GlcNAc(b1-3)Gal(b1-4)GlcNAc(b1-3)Gal(b1-4)GlcNAc(b1-3)Gal(b1-4)GlcNAc(b1-3)Gal(b1-4)GlcNAc(b1-2)Man(a1-3)[Gal(b1-4)GlcNAc(b1-3)Gal(b1-4)GlcNAc(b1-3)Gal(b1-4)GlcNAc(b1-3)Gal(b1-4)GlcNAc(b1-3)Gal(b1-4)GlcNAc(b1-3)Gal(b1-4)GlcNAc(b1-2)Man(a1-6)]Man(b1-4)GlcNAc(b1-4)GlcNAc
# Procedure, shortened: as §1
# [24] = molecular target: Gal(b1-4)GlcNAc(b1-3)Gal(b1-4)GlcNAc(b1-3)[Gal(b1-4)GlcNAc(b1-3)Gal(b1-4)GlcNAc(b1-6)]GalNAc
# Procedure, shortened: as §1
# [25] = molecular target: Gal3S(b1-4)GlcNAc6S
# Procedure, shortened: as §1
# [26] = molecular target: GalNAc(b1-4)GlcNAc(b1-2)Man
# Procedure, shortened: as §1
binder,measurement,setting,value
B1,glycan array binding signal (z-score),[1],-0.201
same,glycan array binding signal (z-score),[2],-0.218
same,glycan array binding signal (z-score),[3],-0.217
same,glycan array binding signal (z-score),[4],-0.218
same,glycan array binding signal (z-score),[5],-0.238
same,glycan array binding signal (z-score),[6],-0.232
same,glycan array binding signal (z-score),[7],-0.257
same,glycan array binding signal (z-score),[8],-0.237
same,glycan array binding signal (z-score),[9],-0.227
same,glycan array binding signal (z-score),[10],-0.211
same,glycan array binding signal (z-score),[11],-0.231
same,glycan array binding signal (z-score),[12],-0.238
same,glycan array binding signal (z-score),[13],-0.231
same,glycan array binding signal (z-score),[14],-0.238
same,glycan array binding signal (z-score),[15],-0.235
same,glycan array binding signal (z-score),[16],4.72
same,glycan array binding signal (z-score),[17],-0.225
same,glycan array binding signal (z-score),[18],-0.205
same,glycan array binding signal (z-score),[19],4.42
same,glycan array binding signal (z-score),[20],4.2
same,glycan array binding signal (z-score),[21],3.87
same,glycan array binding signal (z-score),[22],3.85
same,glycan array binding signal (z-score),[23],-0.192
same,glycan array binding signal (z-score),[24],0.058
same,glycan array binding signal (z-score),[25],-0.227
same,glycan array binding signal (z-score),[26],-0.199
